High-throughput results deposited in PubChem by National Center for Advancing Translational Sciences (NCATS).
Only some compounds are listed: those with a hit (about 19% of all), similar ones and a draw of the others.
HT1080NT lethal: kills 2HG-producing HT-1080-NT fibrosarcoma cells | hit rate 1.6% among 360,000 | AID 686970 | Potency, µM (titrated, usually from 46.1 µM), for the others: at the highest dose activity, negative = less viability, most hits filed as cytotoxic | HT-1080-NT fibrosarcoma viability, CellTiter-Glo ATP luminescence, 48 h;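 also: NT is the 2HG producing partner of a matched IDH1 knockdown line; potency is read from the fitted curve at half-maximal effect; 0% = DMSO-treated cells and -100% = media-only wells without cells; nearly all actives have a fitted effect of over 55% in size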
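Viability of the 2HG-overproducing fibrosarcoma line after 48 hours of compound exposure at 37 degrees C was determined by luminescence with CellTiter-Glo, and concentration-effect curves were then fitted and categorized.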
TDP1 cell noCPT: qHTS for Inhibitors of human tyrosyl-DNA phosphodiesterase 1 (TDP1): qHTS in cells in absence of CPT | Potency, µM (top dose mostly 46.2 µM), inactives show top-dose activity change, negative = growth inhibition, usual class: inhibitors | DT40 Tdp1-/- hTDP1 cells, no CPT, ATP luminescence, 48 h | hit rate 15% among 420,000; also: potency is read from the fitted curve at half-maximal effect; nearly all actives have a fitted effect of over 55% in size
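Growth kinetics read by CellTiter-Glo luminescence after ≥48 hr at 37 °C. Cells: DT40 Tdp1-/- stably carrying human TDP1, 400 per well, compound exposure in the absence of CPT (DMSO vehicle).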
IL1B secr inh: inhibitors of inflammasome signaling (IL-1 beta secretion) | THP-1 LPS/ATP IL-1B secretion, AlphaLISA, 16 h; active compounds read low | activity change, % at 57.5 µM | hit rate 4.7% among 360,000; in the data active = activity change below about -50%; inconclusive = mostly about -30% to -49%
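Secreted IL-1B measured by AlphaLISA bead assay after 16 h compound exposure of THP-1 cells; compounds (final up to 57.5 uM) added 1 h before LPS (250 ng/mL) and ATP (1.25 mM) stimulation; lower signal means less secretion.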
uPA generation: blocks generation of uPA at the cell surface; cell surface uPA generation assay, qHTS; Potency, µM (doses to about 38.3 µM), for the others: at the highest dose activity change, negative = inhibition, hits mostly inhibitors; hit rate 0.31% among 330,000; AID 540303; active = well fitted inhibition curve with a large enough effect; inconclusive = small, poorly fitted or top-dose-only effect; inactive = no such curve, though single readings can be large or run the other way; tested in mouse RAW 264.7 cells; also: potency is read from the fitted curve at half-maximal effect; nearly all actives have a fitted effect of over 55% in size
TDP1 cell CPT: growth inhibition of DT40 Tdp1-/-;hTDP1 cells with camptothecin (screen for TDP1 inhibitors); chicken DT40 Tdp1-/-;hTDP1 cells + 20 nM CPT, ATP luminescence, 48 h; Potency, µM (titrated, usually from 46.2 µM), for inactives: at the top dose activity change, negative = growth inhibition, actives largely listed as inhibitors; hit rate 12% among 420,000; also: potency is read from the fitted curve at half-maximal effect; nearly all actives have a fitted effect of over 55% in size
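Chicken DT40 Tdp1-/- cells complemented with human TDP1, 400 cells/well, exposed to compounds plus 20 nM camptothecin for at least 48 h at 37 C; viability read as ATP content by CellTiter-Glo luminescence.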
HT1080 IDH1KD tx: kills HT-1080 cells with IDH1 knockdown | AID 686971 | HT-1080 IDH1 knockdown viability, ATP luminescence, 48 h | Potency, µM (top dose mostly 46.1 µM), for inactives: at the top dose activity, negative = toxicity, actives largely listed as cytotoxic | hit rate 2% among 360,000;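 also: potency is read from the fitted curve at half-maximal effect; 0% = DMSO wells and -100% = cell-free medium wells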
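Knockdown cells (IDH1KD HT-1080) received compounds 2 h after plating at 750 cells/well and were kept 48 h at 37 °C in 5% FBS RPMI. A CellTiter-Glo luminescence read gave % activity for curve fitting.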
* hit, by the source's call; ? = inconclusive; . = no result shown; ! = not confirmed by another sample; [ ] = remark or other dose. Unless noted, calls follow the shape of the dose curve; as a rule, active = well fitted curve in the direction sought with a large enough effect; inconclusive = small, poorly fitted or top-dose-only effect, or another doubt; inactive = no such curve, though single readings can be large; an effect the other way counts as inactive or inconclusive. Unless noted, % is scaled to controls: 0 for no effect and ±100 for the full control effect.

SMILES	HT1080NT lethal	TDP1 cell noCPT	IL1B secr inh	uPA generation	TDP1 cell CPT	HT1080 IDH1KD tx
CC[n+]1ccccc1/C=C1\Sc2ccc(C)cc2N1C	23µM*	0.33µM*	-77*	7.1µM*	0.46µM*	9.2µM*
CCOc1ccccc1N1CCN(S(=O)(=O)c2ccc(C3CCCCC3)cc2)CC1	.	?	.	.	-25%	.
C=CCOc1ccc(Br)cc1CNCCO	22%	-21%	-55*	3%	-4%	13%
CCCc1nc(SCC(=O)NC2CCCC2)c2ccccc2n1	-14%	?	-58*	-10%	?	-1%
Cc1ccc(C(=O)N2CCN(c3ccc(NC(=O)COc4ccccc4C)cc3)CC2)cc1	-22%	5.2µM*	-64*	.	4.1µM*	-28%
CN(CCOc1ccccc1)S(=O)(=O)c1ccc2oc3ccccc3c2c1	0%	23µM*	-19	1%	?	-7%
O=C(C1CCN(c2ncnc3c2sc2cccc(F)c23)CC1)N1CCOCC1	-14%	29µM*	2	?	12µM*	-16%
O=C(CSc1ccc(-c2cccc([N+](=O)[O-])c2)nn1)N1CCCCCC1	-3%	?	-54*	-1%	?	6%
Cn1c(SCC(=O)c2ccc3c(c2)OCCO3)nnc1C1CC1	18%	-4%	-4	-2%	-13%	18%
COc1ccc(N=C2C(=O)N3CCCc4cccc2c43)cc1	-13%	?	1	-8%	?	1%
Cc1ccc(-n2nnnc2SCn2nnc3ccccc3c2=O)c(C)c1	-3%	8.2µM*	-6	.	9.2µM*	-25%
c1ccc(-n2nnnc2-c2cccc3ccccc23)cc1	5.8µM*	4.6µM*	30	?	3.7µM*	8.2µM*
CCN1CCN(C(CNS(=O)(=O)c2cccs2)c2cccnc2)CC1 (configuration not stated)	5%	3%	14	1%	0%	13%
Cc1cc(C(=O)N2CCC2(C)C(=O)NCc2cccc3ccccc23)nn1C (configuration not stated)	1%	?	24	.	-9%	2%
Cc1cc(C(=O)COc2ccccc2Cl)c(C)n1-c1ccc2c(c1)OCO2	-6%	6.5µM*	-10	-9%	?	-16%
CN(CC(=O)Nc1ccc(F)cc1)C(=O)COC(=O)/C=C/c1ccc(OC(F)F)cc1	-12%	?	-87*	-4%	-15%	-8%
COc1cc(=O)n2c(c1C(=O)N(C)Cc1nonc1C)CCN(Cc1ccsc1)CC2	.	-9%	.	.	7%[9.04 µM]	.
CC(OC(=O)/C=C/c1ccco1)C(=O)Nc1cccc([N+](=O)[O-])c1 (configuration not stated)	4%	18µM*	18	-4%	18µM*	2%
COc1cc(N=C2C(=O)N3c4c(cccc42)C(C)=CC3(C)C)cc(OC)c1	1%	5.2µM*	-14	-8%	6.5µM*	-1%
Cc1ccc2c(c1)N(C(=O)N1CCC(C(=O)NCc3ccccc3F)CC1)CC(C)O2 (configuration not stated)	.	18µM*	.	.	?	.
CC(C)CN1CCC2(CC1)CCN(C(=O)c1cnccn1)CC2	.	-4%	.	.	9%	.
O=C(Cc1ccc(F)cc1)NCCc1csc2nc(-c3ccc(Cl)cc3)nn12	.	21µM*	.	.	?	.
CC(=O)c1cccc(NC(=O)c2sc(-n3nc(C)c(Cc4ccc5c(c4)OCO5)c3C)nc2C)c1	.	15µM*	.	.	15µM*	.
O=c1[nH]c2c(c3c1CCCC3)CCCC2	-8%	-15%	40	-3%	21µM*	-3%
Cc1ccc(CNCC(O)(c2ccc(F)cc2)c2ccc(F)cc2)cc1	-21%	?	-16	-8%	21µM*	-17%
SMILES	HT1080NT lethal	TDP1 cell noCPT	IL1B secr inh	uPA generation	TDP1 cell CPT	HT1080 IDH1KD tx
O=C(CN1CCN(c2ccccc2O)CC1)Nc1ccc([N+](=O)[O-])cc1Br	-7%	23µM*	6	4%	?	-23%
CCOc1ccc(-c2nc(CSCC(=O)N3CCN(c4cccc(C(F)(F)F)c4)CC3)c(C)o2)cc1	.	10µM*	.	.	21µM*	.
O=S(=O)(NC1c2cccc3cccc(c23)C1Sc1ncccn1)c1ccccc1 (configuration not stated)	-23%	21µM*	-3	4%	?	-26%
COc1ccc(NC(=O)CN2C(=O)/C(=C3\SC(=S)N(CCC(=O)O)C3=O)c3ccccc32)cc1	?	8%	-20	6%	-2%	-8%
COc1ccccc1CNC(=O)CNC(=O)N1CC(=O)Nc2ccccc21	8%	0%	5	-9%	-11%	18%
CCCCNC(=S)N/N=C1\C(=O)c2cccc3cccc1c23	9%	26µM*	-9	-2%	?	9%
COc1ccc(C(=O)COc2ccc(F)cc2)c(O)c1	4%	-19%	?	-3%	-14%	23%
Cc1ccc(NC(=O)Cn2c(=O)oc3cc(S(=O)(=O)N4CCCCC4)ccc32)c(C)c1	.	8.2µM*	.	.	6.5µM*	.
CCC(=O)N1CCc2cc(CNC(=O)Cc3ccc(F)cc3)ccc21	.	-27%	.	.	-24%	.
CCc1ccccc1N1C(=O)CC(Sc2nccc(C)n2)C1=O (configuration not stated)	0%	?	0	37%	?	5%
CCCS(=O)(=O)NC(=O)C1(C)CCCN(C(=O)c2ccccc2F)C1 (configuration not stated)	24%	-1%	-71*	.	-1%	10%
CC(C)(O)C1CC[C@@]2(C)C3CCC4[C@@]5(C)CCCC(C)(C)C5C(O)C[C@]4(C)[C@]3(C)CC[C@@H]12 (some centres not stated)	.	-3%	.	.	3%	.
COc1ccc(C2CC(c3ccccc3)=NN2C(=O)COC(=O)c2nc3nccc(C)n3n2)cc1 (configuration not stated)	0%	17%	-1	1%	0%	11%
Cc1sc2ncnc(SCC(=O)c3ccc4c(c3)OCCO4)c2c1-c1ccccc1	1%	9.2µM*	0	1%	6.5µM*	-2%
COCCNC(=S)N/N=C(\C)c1ccc(Cl)c(Cl)c1	11%	21µM*	-5	-20%	23µM*	11%
Cc1cc(C)cc(NC(=O)NCc2c(-c3ccccc3)noc2C)c1	13%	-21%	34	7%	1%	1%
CCOc1ccc(CCNC(=O)CCn2ccc3cc(S(=O)(=O)N4CCCC4)ccc32)cc1	-13%	?	-11	-1%	?	-12%
Cc1ccc(S(=O)(=O)N2CCN(C(=O)CCCOc3ccc(Cl)cc3C)CC2)cc1	-5%	?	-62*	-23%	?	-13%
COC(=O)Cc1ccc(OC2(C)CCN(Cc3ccccc3OC(F)F)C2)cc1 (configuration not stated)	0%	?	-54*	.	-13%	0%
CC1CCCCC12NC(=O)N(CC(=O)NNC(=O)c1ccc(Br)cc1)C2=O (configuration not stated)	8%	-11%	-13	2%	16%	10%
